According to the supplement of paper PMC11219838:

What was measured:
Conditions in all cases: 60 µM; 5 days; temperature: 20 °C
Meloidogyne hapla J2 = test: proportion of mobile M. hapla J2 relative to DMSO control (fraction of DMSO control); higher = more viable, less nematicidal, active = 0.7 or less
Outline: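 About 25 M. hapla J2 were placed in each well of a 96-well plate in distilled water, and compound was pinned in to a final 60 µM with 0.6% v/v DMSO. The sealed plates were shaken at 200 rpm at 20 °C for 5 days, after which 2 µL of 1 M NaOH went into each well. Mobility was then scored under the microscope and divided by the mean value from DMSO-only wells on the same plate. Each plate held eight such DMSO wells, and two biological replicates were averaged.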

Ditylenchus dipsaci = test: proportion of mobile D. dipsaci (mixed stage) relative to DMSO control (fraction of DMSO control); higher = more viable, less nematicidal, active = 0.86 or less; extreme values may be limits of the assay
Outline: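 Ditylenchus dipsaci nematodes were cultured on pea plants in Gamborg B-5 agar, then extracted into water through a filter funnel, and roughly 20 worms in distilled water were placed in each well of a 96-well plate. Compound was pinned in to a final concentration of 60 µM (0.6% v/v DMSO), and the sealed plates were shaken at 200 rpm for 5 days at 20 °C. Mobile worms were counted under the microscope after 2 µL of 1 M NaOH was added. Mobility is given relative to DMSO controls as the mean of two biological replicates.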

[1] = system: Caenorhabditis elegans dauer (daf-2(e1370)); test: proportion of mobile C. elegans dauer larvae relative to DMSO control (fraction of DMSO control); higher = more viable, less nematicidal, active = 0.63 or less; extreme values may be limits of the assay
Outline: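 Synchronized C. elegans daf-2(e1370) larvae were held at 25 °C for 48 h on MYOB plates with E. coli OP50 to form dauers, and about 20 dauers were added per 96-well well in liquid NGM. Compound was pinned to 60 µM final (0.6% v/v DMSO), and sealed plates were shaken at 200 rpm for 5 days at 20 °C. The proportion of mobile worms was scored under a dissection microscope relative to DMSO controls and averaged over two biological replicates.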

| Compound | proportion of mobile M. hapla J2 (Meloidogyne hapla J2) | proportion of mobile D. dipsaci (Ditylenchus dipsaci) | proportion of mobile C. elegans dauer larvae [1] |
| --- | --- | --- | --- |
| CCCOc1ccc(-c2ccc(-c3nc(-c4ccccn4)no3)cc2)cc1 | 0.969 (inactive) | 1 (inactive) | – |
| Cc1ccc(C(=O)Nc2ccccc2-c2nc(-c3ccncc3)no2)cc1C | 1.06 (inactive) | 1 (inactive) | – |
| N#Cc1ccccc1CSc1nnc(-c2ccco2)o1 | 0.859 (inactive) | 1 (inactive) | – |
| Cc1cccc(-c2noc(-c3ccc(Cl)cc3)n2)c1 | 1.05 (inactive) | 1 (inactive) | – |
| c1ccc(-c2noc(C3COc4ccccc4O3)n2)cc1 (stereo not drawn) | 0.953 (inactive) | 1 (inactive) | – |
| CC(C)CCC(=O)Nc1ccccc1-c1nc(-c2ccncc2)no1 | 0.977 (inactive) | 1 (inactive) | – |
| Cc1ccc(NC(=O)CSc2nnc(-c3ccccc3)o2)cc1F | 1.02 (inactive) | 1 (inactive) | – |
| COc1cccc(-c2noc(COc3cc(C)ccc3C)n2)c1 | 0.873 (inactive) | 1 (inactive) | – |
| Cc1ccc(OCc2nc(-c3ccccc3)no2)c(Br)c1 | 1.01 (inactive) | 1 (inactive) | – |
| Cc1ccc(-c2noc(-c3cccc(C)c3)n2)cc1 | 0.947 (inactive) | 1 (inactive) | 0.557 (active) |
| O=C(CSc1nnc(-c2cccc(Cl)c2)o1)N1CCCCC1 | 1 (inactive) | 1 (inactive) | – |
| Cc1ccc(OCc2nc(-c3cccnc3)no2)c(Br)c1 | 0.992 (inactive) | 1 (inactive) | – |
| Cc1ccc(OCc2nc(-c3ccc(Cl)cc3)no2)c(C)c1 | 0.997 (inactive) | 1 (inactive) | – |
| Cc1ccc(OCc2nc(-c3ccccc3Cl)no2)c(C)c1 | 1 (inactive) | 1 (inactive) | – |
| CCN(Cc1ccccc1)C(=O)c1ccccc1-c1nc(-c2cccc(C)c2)no1 | 0.579 (active) | 1 (inactive) | – |
| Cc1ccc(-c2noc(-c3ccc(C)cc3C)n2)cc1 | 0.869 (inactive) | 1 (inactive) | – |
| C#CCOc1ccc(-c2nc(-c3ccccc3)no2)cc1 | 1.06 (inactive) | 1 (inactive) | – |
| CC(=O)Nc1ccc(NC(=O)c2ccccc2-c2nc(-c3cccc(C)c3)no2)cc1 | 1.01 (inactive) | 1 (inactive) | – |
| Cc1cccc(-c2noc(-c3ccccc3F)n2)c1 | 0.874 (inactive) | 1 (inactive) | – |
| Cn1c(SCc2cccc(F)c2)nnc1-c1ccco1 | 0.929 (inactive) | 1 (inactive) | – |
| Cc1ccc(-c2noc(COc3ccccc3Cl)n2)cc1 | 0.96 (inactive) | 1 (inactive) | – |
| CC1CCN(C(=O)CSc2nnc(-c3cc4ccccc4o3)o2)CC1 | 0.996 (inactive) | 1 (inactive) | – |
| O=C(NCc1cccnc1)c1ccccc1-c1nc(-c2ccccc2Cl)no1 | 0.771 (inactive) | 1 (inactive) | – |
| COc1ccc(OC(C)c2nc(-c3cccnc3)no2)cc1 (stereo not drawn) | 0.966 (inactive) | 1 (inactive) | – |

| Compound | proportion of mobile M. hapla J2 (Meloidogyne hapla J2) | proportion of mobile D. dipsaci (Ditylenchus dipsaci) | proportion of mobile C. elegans dauer larvae [1] |
| --- | --- | --- | --- |
| Clc1ccc(OCc2nc(-c3ccccn3)no2)c(Br)c1 | 1.04 (inactive) | 1 (inactive) | 1 (inactive) |
| CC(=O)c1cccc(NC(=O)CSc2nnc(-c3ccccc3)o2)c1 | 0.937 (inactive) | 1 (inactive) | – |
| Cc1cc(Cl)ccc1OCc1nc(-c2ccncc2)no1 | 1.02 (inactive) | 1 (inactive) | – |
| Cc1ccc(-c2nc(-c3ccc(F)cc3)no2)cc1 | 1.04 (inactive) | 0.708 (active) | 0 (active) |
| O=C(CSc1nnc(-c2cccc(Br)c2)o1)c1ccc2c(c1)CCCC2 | 0.967 (inactive) | 1 (inactive) | 1 (inactive) |
| Cc1cnc(NC(=O)CSc2nnc(-c3cccc(Cl)c3)o2)s1 | 0.97 (inactive) | 0.9 (inactive) | – |
| c1cc(-c2noc(C34CC5CC(CC(C5)C3)C4)n2)ccn1 | 0.941 (inactive) | 1 (inactive) | – |
| CC(Sc1nnc(-c2ccc(C(C)(C)C)cc2)o1)C(=O)Nc1nccs1 (stereo not drawn) | 0.845 (inactive) | 1 (inactive) | – |
| Cc1cc(OCc2nc(-c3ccccc3)no2)cc(C)c1Cl | 1.05 (inactive) | 1 (inactive) | – |
| COc1ccc(-c2nnc(SCC(=O)Nc3ccc(Cl)cc3Cl)o2)cc1 | 0.976 (inactive) | 1 (inactive) | – |
| Clc1ccc(OCc2nc(-c3ccccc3)no2)cc1 | 1.04 (inactive) | 1 (inactive) | – |
| CCCc1ccc(-c2nc(-c3ccc(F)cc3)no2)cc1 | 1.01 (inactive) | 1 (inactive) | – |
| Cc1cc(OCc2nc(-c3ccccc3)no2)ccc1Br | 0.932 (inactive) | 1 (inactive) | – |
| COc1nc(C)ccc1-c1noc(-c2ccc(Cl)cc2)n1 | 0.832 (inactive) | 1 (inactive) | – |
| CCOc1ccc(-c2nc(-c3ccc(Cl)cc3)no2)cc1 | 1 (inactive) | 1 (inactive) | – |
| Cc1cccc(-c2noc(-c3ccc(C)cc3Cl)n2)c1 | 0.964 (inactive) | 1 (inactive) | – |
| Cc1cccc(-c2noc(-c3ccccc3Br)n2)c1 | 0.99 (inactive) | 1 (inactive) | – |
| COc1cccc(-c2noc(COc3ccc(C)c(C)c3)n2)c1 | 1.06 (inactive) | 1 (inactive) | – |
| CCCC(=O)Nc1ccccc1-c1nc(-c2cccnc2)no1 | 1.04 (inactive) | 1 (inactive) | – |
| COc1nc(-c2ccc(Cl)cc2)ccc1-c1noc(C)n1 | 1.03 (inactive) | 1 (inactive) | – |
| O=C(CSc1nnc(-c2cccc(F)c2)o1)Nc1ccccc1C(=O)c1ccccc1 | 0.889 (inactive) | 1 (inactive) | – |
| COc1ccc(Cl)cc1-c1noc(COc2ccccc2C)n1 | 0.977 (inactive) | 1 (inactive) | – |
| O=C(CSc1nnc(-c2ccccc2)o1)Nc1ccc2ccccc2c1 | 1.01 (inactive) | 1 (inactive) | – |
